Assay outcomes from PubChem BioAssay.
HT1080 IDH1KD tx: HT-1080 IDH1 knockdown cell toxicity (counter line); 360,000 compounds, 2% hits; Potency, µM (titrated, usually from 46.1 µM), for the others: at the top dose activity, negative = toxicity, usual class: cytotoxic; HT-1080 IDH1 knockdown viability, ATP luminescence, 48 h;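 note: potency is the fitted concentration of half-maximal effect; 0% = DMSO wells and -100% = cell-free medium wells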
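After a 2 h attachment period, IDH1KD HT-1080 cells took pin-transferred compound for 48 h at 37 °C; ATP-based luminescence after 10 min room-temperature reagent incubation reported viability.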
IL-1B inflam inh: blocks inflammasome-driven IL-1 beta release; THP-1 LPS/ATP IL-1B secretion, AlphaLISA, 16 h; stronger effect = lower value; activity change, % at 57.5 µM; 360,000 compounds, 4.7% hits; AID 743279; in the data active = activity change below about -50%; inconclusive = mostly about -30% to -49%
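THP-1 cells pretreated 1 hr with compounds (up to 57.5 uM final), then stimulated with LPS (250 ng/mL final) plus ATP (1.25 mM final); secreted IL-1B measured by AlphaLISA after 16 hr, decreased signal indicating inhibition.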
TDP1 cell CPT: growth inhibition of DT40 Tdp1-/-;hTDP1 cells with camptothecin (screen for TDP1 inhibitors) | chicken DT40 Tdp1-/-;hTDP1 cells + 20 nM CPT, ATP luminescence, 48 h | Potency, µM (titrated, usually from 46.2 µM), for inactives: at the highest dose activity change, negative = growth inhibition, most hits filed as inhibitors | 420,000 compounds, 12% hits | AID 686979; note: potency is the fitted concentration of half-maximal effect; nearly all actives have a fitted effect of over 55% in size
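Chicken DT40 Tdp1-/- cells stably complemented with human TDP1 were seeded at 400 cells/well in medium containing 20 nM camptothecin, exposed to pin-transferred compounds, and grown at 37 °C for at least 48 hr. Viability was read as ATP luminescence.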
HT1080NT lethal: kills 2HG-producing HT-1080-NT fibrosarcoma cells. HT-1080-NT fibrosarcoma viability, CellTiter-Glo ATP luminescence, 48 h. Potency, µM (highest dose often 46.1 µM), for the others: at the top dose activity, negative = less viability, actives largely listed as cytotoxic. 360,000 compounds, 1.6% hits;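 note: NT is the 2HG producing partner of a matched IDH1 knockdown line; potency is the fitted concentration of half-maximal effect; 0% = DMSO-treated cells and -100% = media-only wells without cells; nearly all actives have a fitted effect of over 55% in size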
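A 48-hour cytotoxicity screen used HT-1080-NT cells plated 2 hours before compound delivery. ATP-based CellTiter-Glo luminescence measured viability, normalized to DMSO and no-cell controls.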
DT40 TDP1 no CPT: qHTS for Inhibitors of human tyrosyl-DNA phosphodiesterase 1 (TDP1): qHTS in cells in absence of CPT | DT40 Tdp1-/- hTDP1 cells, no CPT, ATP luminescence, 48 h | Potency, µM (titrated, usually from 46.2 µM), for the others: at the top dose activity change, negative = growth inhibition, hits mostly inhibitors | 420,000 compounds, 15% hits; note: potency is the fitted concentration of half-maximal effect; nearly all actives have a fitted effect of over 55% in size
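Growth of hTDP1-complemented DT40 Tdp1-knockout cells is measured by ATP luminescence after at least 48 hr compound exposure at 37 °C, with DMSO substituting for the 20 nM CPT used in the parallel screen.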
* marks the source's active call; other numbers are inactive results; ? = inconclusive; . = no result shown; [ ] = another dose, or the depositor's remark. Rows were chosen to be rich in hits. Some 19% of all compounds tested hit in one or more screens of this group. Unless noted, calls come from the whole dose curve; as a rule, active = well fitted curve in the direction sought with a large enough effect; inconclusive = small, poorly fitted or top-dose-only effect, or another doubt; inactive = no such curve, though single readings can be large; an effect the other way counts as inactive or inconclusive. Unless noted, % is set by controls: 0 for no effect and ±100 for the full control effect.

SMILES	HT1080 IDH1KD tx	IL-1B inflam inh	TDP1 cell CPT	HT1080NT lethal	DT40 TDP1 no CPT
CC1CN(C)C(C)c2c1oc1ccc([N+](=O)[O-])cc21 (stereo not drawn)	-13.4%	-0.3	-1.6%	-0.7%	0.7%
O=C(c1cc(COc2ccc(F)cc2Cl)on1)N1CCC(OCc2cccnc2)CC1	-6.5%	12.4	16.4µM*	-1.9%	9.2µM*
O=C1/C(=C\c2ccc(O)c(O)c2)SC(=S)N1Cc1ccccc1	?	-87.4*	20.6µM*	?	18.4µM*
CC(=O)N1CCc2c(sc3c2c(=O)n(Cc2ccccc2)c(=O)n3Cc2ccccc2Cl)C1	.	.	?	.	23.1µM*
O=C(CC1OC(=O)c2ccccc21)Nc1cc(Cl)ccc1N1CCCC1 (stereo not drawn)	-15.2%	18.1	-2.7%	-10.1%	-22.0%
N#C/C(=C\c1cc(Cl)ccc1O)C(=O)NC1CCCCC1	-13.2%	-16.9	?	5.0%	?
O=C(CNC(=O)C1CCCCC1)NC1=NCCS1	13.3%	13.2	25.9µM*	6.0%	?
CS(=O)(=O)N1CCc2cc(C(=O)N3CCOCC3)ccc21	7.1%	-1.4	-0.8%	12.6%	7.3%
CC(C)CC(=O)OCc1cc(=O)n2nc(C3CCCCC3)sc2n1	.	.	-7.4%	.	?
CON(C)S(=O)(=O)NC(=O)C1=C(N2CCCC2)COC1=O	4.0%	4.2	1.3%	0.1%	-1.2%
COc1cc(C(=O)Nc2nc(OC)c(-c3ccccc3)c(OC)n2)cc(OC)c1OC	?	-5.6	?	?	18.4µM*
O=C1CCC(c2ccc3c(c2)CCC3)=NN1	-0.4%	-10.5	-13.0%	-0.1%	-26.3%
O=C(CSc1ccc(Cl)cc1)N1CCN(c2c(Cl)cccc2[N+](=O)[O-])CC1	-28.3%	-14.4	16.4µM*	-28.9%	14.6µM*
Cc1ccc(C(=O)COC(=O)C2CC(=O)N(c3nc(-c4ccccc4)cs3)C2)cc1 (stereo not drawn)	0.7%	24.6	-17.0%	-1.7%	-14.3%
Cc1csc2c(N3CCN(S(=O)(=O)c4ccc(Cl)cc4)CC3)ncnc12	1.5%	3.5	-20.9%	0.0%	23.1µM*
O=C(NCc1cccc(Br)c1)C1CC2Cn3c(nc4ccccc43)C2N1Cc1ccccc1 (stereo not drawn)	-1.9%	-5.0	18.4µM*	15.0%	18.4µM*
Cn1nc(CC(=O)NC2CCCCCC2)c2ccccc2c1=O	-5.8%	57.6	18.4µM*	-2.9%	18.4µM*
Cc1ccc2c(c1)c1ncnc(N3CCN(c4ccccc4)CC3)c1n2C	1.4%[9.24 µM]	16.4	20.6µM*	0.7%	?
COc1cc(C(=O)Nc2ccc3nc(SCc4ccccc4)sc3c2)cc(OC)c1OC	.	.	13µM*	.	14.6µM*
c1coc(C2=Nc3cccc4cccc(c34)N2)c1	-2.1%	?	14.6µM*	-5.6%	23.1µM*
CCN(C(=O)c1cc2c(s1)-c1ccccc1OC2)c1cc(Cl)ccc1OC	.	.	20.6µM*	.	10.3µM*
CC(C)c1ccc(CN2CCC(Oc3ccc(C(=O)N4CCCC4)cc3)CC2)cc1	-12.9%	-25.1	?	-13.9%	?
CCCNC(=O)Cc1c(C)n(C(=O)c2ccc(Cl)cc2)c2ccc(OC)cc12	-10.6%	-0.2	20.6µM*	-4.0%	?
COc1ccc(-c2sc3ccccc3c2-c2ccc(O)cc2)cc1	?	-0.1	-82.5%	?	?
C#CCOc1c(Br)cc(/C=N/O)cc1OCC	-27.3%	0.0	-16.7%	-25.8%	29.1µM*
SMILES	HT1080 IDH1KD tx	IL-1B inflam inh	TDP1 cell CPT	HT1080NT lethal	DT40 TDP1 no CPT
Cc1c(CNC(C)CCc2ccccc2)c(C(=O)O)c(C)n1Cc1ccc(F)cc1 (stereo not drawn)	.	.	-20.2%	.	-22.4%
CN(CCc1ccccc1)C(=O)c1cccc(NC(=O)Cc2cccc(NC(=O)C3CCN(C(=O)c4ccccc4)CC3)c2)c1	-4.7%	-5.4	?	-3.0%	?
COc1ccc(NC(=O)/C(C#N)=C/c2ccc(Sc3nncn3C)c([N+](=O)[O-])c2)cc1	?	?	16.4µM*	?	25.9µM*
O=C1c2ccccc2[C@@H]2CC(O)C(O)CCN12 (stereo partly drawn)	8.2%	0.2	-12.2%	8.2%	-8.2%
COC(=O)c1cc2oc3ccccc3c2n1CC(=O)Nc1ccc(C)cc1Cl	.	.	-18.7%	.	-15.8%
Cc1cn([C@H]2C[C@H](O)[C@@H](CCC(=O)NCCc3ccc4ccccc4c3)O2)c(=O)[nH]c1=O	10.7%	22.1	-9.2%	3.0%	-3.7%
